The record followed here is ChEMBL document CHEMBL1157539, “Thousands of chemical starting points for antimalarial lead identification” (Nature, 2010).

Format in all cases: functional
In experiment [1] the test system is Plasmodium falciparum. Kind of experiment: GSK_TCMDC: Inhibition of Plasmodium falciparum 3D7 in whole red blood cells, using parasite LDH activity as an index of growth. Test compounds present at 2uM.
Experiment [2] has as its system Plasmodium falciparum. Kind of experiment: GSK_TCMDC: Inhibition of Plasmodium falciparum Dd2 in whole red blood cells, using parasite LDH activity as an index of growth. Test compounds present at 2uM.
The subject of experiment [3] is HepG2. Kind of experiment: GSK_TCMDC: Percent inhibition of human HepG2 cell line. Test compounds present at 10uM.

As to `CCCN(C(=O)c1ccccc1C)c1nnc(-c2cccc(C)c2)s1`, the Inhibition is 91% in experiment [1], 67% in experiment [2] and 8% in experiment [3].

As to `CCCNC(=O)Nc1cc2cc(-c3cccc(CN4CCCCC4)c3)ccc2n2c(C)nnc12`, the Inhibition in experiment [1] came to 100%; in experiment [2] it was 50%; in experiment [3], 60%.

For the compound `O=C(NCC1CCC(C(=O)NC2CCCc3ccccc32)CC1)c1ccc(O)c(-c2cccc([N+](=O)[O-])c2)c1` (centres undefined), the Inhibition was 99% in experiment [1], 97% in experiment [2] and 2% in experiment [3].

Take `CC(C)NCc1ccc(OCc2cccc(COc3ccc(CNC(C)C)cc3I)c2)c(I)c1.Cl`: the Inhibition in experiment [1] is given as 100%; in experiment [2] it was 92%; in experiment [3] it was 100%.

With `COc1ccc2ncc(F)c(CCN3CC(O)C(CNCc4ccc5c(n4)NC(=O)CS5)C3)c2c1.Cl` (centres undefined), the Inhibition in experiment [1] turned out to be 92%; in experiment [2], 34%; in experiment [3], 0%.

Regarding `CCOc1cc(C)ccc1N(C1CCN(CCCCNC(=O)c2ccc(-c3ccc(C(F)(F)F)cc3)cc2)CC1)S(=O)(=O)c1ccccc1`, the Inhibition in experiment [1] is given as 88%; in experiment [2] it was 85%; in experiment [3], 14%.

With `COc1cc(F)c2ncc(Cl)c(C(O)CN3CCC(NC(=O)c4ccc5c(n4)NC(=O)CO5)CC3)c2c1.Cl` (centres undefined), the Inhibition in experiment [1] turned out to be 100%; in experiment [2], 100%; in experiment [3], 22%.

On to `O=C(Nc1cccnc1)c1cn(-c2ccccc2)nc1-c1cccs1`, for which the figures for the Inhibition in experiment [1], in experiment [2] and in experiment [3] were 99%, 61% and 3%, respectively.

On to `CSc1ccc(NC(=O)Nc2cc(C)nc3ccccc23)cc1`, for which the Inhibition was 100% in experiment [1], 23% in experiment [2] and 7% in experiment [3].

Turning to `COc1cc(-c2ccc(-c3cnc(N)nc3OC)[nH]2)cc(OC)c1OC`, the Inhibition worked out at 100% in experiment [1], 54% in experiment [2] and 0% in experiment [3].

With `COc1ccc(C(=O)CCC(=O)N(Cc2ccc(-c3ccc(CNCCc4ccc(S(C)(=O)=O)cc4)cn3)cc2)C2CC3CCC2C3)cc1F.O=C(O)C(F)(F)F` (centres undefined), the Inhibition in experiment [1] is reported as 97%; in experiment [2] it was 34%; in experiment [3], 5%.

In the case of `Cc1cc(=NN=Cc2ccccc2Cl)c2cc(C(F)(F)F)ccc2[nH]1`, the Inhibition in experiment [1] is 100%; in experiment [2], 75%; in experiment [3], 0%.

As for `CC(C)CCNC(=N)Nc1ccc(OCCCCCOc2ccc(NC(=N)NCCC(C)C)cc2)cc1`, the Inhibition in experiment [1] was found to be 85%; in experiment [2], 67%; in experiment [3], 14%.

Regarding `Cc1ccc(C2(C)CC(C)(C)N(C(=O)COc3ccc4ccccc4c3)c3ccccc32)cc1` (centres undefined), the Inhibition in experiment [1] came to 100%; in experiment [2], 98%; in experiment [3], 0%.

With `COc1ccc2nc3cc(Cl)ccc3c(NCCCCNc3c4ccc(Cl)cc4nc4ccc(OC)cc34)c2c1`, the figures for the Inhibition in experiment [1], in experiment [2] and in experiment [3] were 99%, 99% and 20%, respectively.

Take `Cl.Cl.N=C(N)c1ccc(-c2cc(-c3cccc(C(=N)N)c3)on2)cc1`: the Inhibition in experiment [1] amounted to 96%; in experiment [2] it was 45%; in experiment [3], 7%.

Consider `Cc1cc(=NN=Cc2cccc(F)c2)c2ccc(F)cc2[nH]1`, for which the Inhibition in experiment [1] was 100%; in experiment [2], 99%; in experiment [3], 2%.

On to `O=C(Nc1ccc(Cl)cc1)c1ccc(CN2CCCN(Cc3ccc(F)cc3)CC2)cc1.O=C(O)C(F)(F)F`, for which the results for the Inhibition in experiment [1], in experiment [2] and in experiment [3] were 91%, 8% and 48%, respectively.

On to `CC1CN(c2ccc(C(=O)NCC3CC3)cc2NC(=O)OCc2ccccc2)CC(C)O1.O=C(O)C(F)(F)F` (centres undefined), for which the Inhibition amounted to 91% in experiment [1], 76% in experiment [2] and 0% in experiment [3].

Consider `CN(CCCCNC(=O)c1cc2ccccc2[nH]1)C1CC2(CCN(C(=O)OC(C)(C)C)CC2)c2ccccc21` (centres undefined), for which the Inhibition in experiment [1] came out at 86%; in experiment [2] it was 75%; in experiment [3] it was 12%.

Consider `O=C(Oc1ccc(Cl)cc1C(=O)Nc1ccc([N+](=O)[O-])cc1Cl)c1ccccc1`, for which the Inhibition in experiment [1] turned out to be 97%; in experiment [2], 19%; in experiment [3] it was 88%.

As for `CC(=O)O.C[C@H](NC(=O)[C@H](Cc1ccccc1)NC(=O)OC(C)(C)C)C(=O)N[C@@H](CC1CCCCC1)C(O)CN` (some centres undefined), the results for the Inhibition in experiment [1], in experiment [2] and in experiment [3] were 96%, 64% and 0%, respectively.

For the compound `Cc1cc(O)c(CN(C)Cc2ccc3c(c2)OCO3)cc1C(C)C`, the values for the Inhibition in experiment [1], in experiment [2] and in experiment [3] were 98%, 74% and 9%, respectively.

Turning to `Cc1ccc(C2CCN(CCCCNC(=O)c3ccc(-c4ccc(C(F)(F)F)cc4)cc3)CC2)c(O)c1`, the Inhibition is listed as 100% in experiment [1], 49% in experiment [2] and 92% in experiment [3].

Turning to `O=C(O)c1ccc(OCOCOc2ccc(C(=O)O)c(O)c2)cc1O`, the Inhibition in experiment [1] was found to be 99%; in experiment [2], 0%; in experiment [3], 0%.

In the case of `O=C(Nc1nc(-c2ccccn2)cs1)c1ccc(Br)s1`, the results for the Inhibition in experiment [1], in experiment [2] and in experiment [3] were 96%, 84% and 40%, respectively.

With `CCCc1ccc(S(=O)(=O)NC2CCN(C(=O)Nc3ccc(I)cc3)CC2)cc1`, the Inhibition in experiment [1] was 97%; in experiment [2], 0%; in experiment [3], 8%.

With `CCCCN(CCCC)CCCN(CCCN(CCCC)CCCC)c1cc(C)nc(Nc2ccc(Br)cc2)n1.O=C(O)C(=O)O`, the Inhibition in experiment [1] is 99%; in experiment [2], 98%; in experiment [3], 51%.

Usually Inhibition stands for the change of the read-out against control, counted positive when it falls.
